D1 allo mod: D1 dopamine receptor (human) allosteric modulation; actives 5.9% (n = 58,000); B-score at 10 µM; HEK293 D1, CRE-luciferase, dopamine EC30 potentiation; actives deviate in either direction; P21728;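 active = luminescence count or its row- and column-corrected plate score outside the 99.7% band of the plate's sample wells, on either side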
Target sequence (P21728 whole entry, looked up): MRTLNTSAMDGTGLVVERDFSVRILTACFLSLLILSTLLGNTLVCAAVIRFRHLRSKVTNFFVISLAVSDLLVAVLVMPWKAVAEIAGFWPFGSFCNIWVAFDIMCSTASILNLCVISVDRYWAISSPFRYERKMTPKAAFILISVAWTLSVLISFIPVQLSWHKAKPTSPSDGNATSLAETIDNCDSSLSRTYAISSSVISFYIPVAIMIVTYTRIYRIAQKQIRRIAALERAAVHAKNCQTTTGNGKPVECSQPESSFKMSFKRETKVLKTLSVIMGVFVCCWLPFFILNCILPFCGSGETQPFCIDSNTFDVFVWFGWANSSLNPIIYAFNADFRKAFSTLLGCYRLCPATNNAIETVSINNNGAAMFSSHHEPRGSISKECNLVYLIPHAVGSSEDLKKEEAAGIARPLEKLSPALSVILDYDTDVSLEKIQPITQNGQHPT
CYP2C19 inhib: human CYP2C19 inhibition; actives 21% (n = 96,000); AID 778; P33261; CYP2C19 Supersomes, luciferin-H EGE luminescence, 30 min; inhibition, % at 5 µM;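 active = CYP2C19 inhibition above a set limit at 5 µM in the primary screen, cut at about 50% in these data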
hDAT+cocaine: changed human dopamine transporter uptake under cocaine IC80. Q01959. LLC-PK1 hDAT cells, [14C]-dopamine uptake with cocaine IC80; actives deviate in either direction. B-score at 10 µM. actives 1.3% (n = 110,000);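 active = Z score or B-score, a plate-position-corrected score, falls beyond the plate's 99.7% confidence bounds, in either direction; inactive = both scores lie inside the 99.7% bounds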
CYP2C9 inh: inhibitors of human CYP2C9; CYP2C9 Supersomes, luciferin-H conversion, luminescence; inhibition, % at 5 µM; actives 20% (n = 96,000); AID 777;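 active = blocking of liver enzyme CYP2C9 beyond about 50% at 5 µM, limit read from the data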
CYP2C9 activ: increases human cytochrome P450 2C9 activity; P11712; recombinant CYP2C9, luciferin-H conversion, luminescence; active compounds read high; factor 1 = untreated enzyme, 0 = blocked; activation factor at 5 µM; actives 1.4% (n = 96,000);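 active = activation factor of 2 or more for CYP2C9 at a 5 µM dose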
CYP2C19 act: increases human CYP2C19 enzyme activity; activation factor at 5 µM; AID 1025; recombinant CYP2C19, luciferin-H EGE luminescence; active compounds read high; 0 = fully inhibited enzyme, 1 = untreated enzyme; 96,000 tested, under 10 active; P33261;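 active = activation factor of at least 2 at 5 µM in the primary screen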
Numbers stand for hits; i = inactive; nt = not tested or not shown. A selection: hits, their analogues and other compounds. The true share with any hit is near 28%.

SMILES	D1 allo mod	CYP2C19 inhib	hDAT+cocaine	CYP2C9 inh	CYP2C9 activ	CYP2C19 act
COc1cccc(CNC(=O)C2CCCN(S(=O)(=O)c3cccc4nonc34)C2)c1 (stereo unspecified)	nt	i	i	i	i	i
CCS(=O)(=O)N1CCC(C(=O)NCc2cccc(OC)c2)CC1	i	i	nt	i	i	i
Cc1nonc1NC(=O)OC1CCCCC1	nt	i	i	i	i	i
O=C(Cc1ccccc1)Nc1c(C(=O)N2CCOCC2)cnn1-c1ccccc1	i	i	i	i	i	i
CCN(Cc1cc2ccccc2[nH]c1=O)S(=O)(=O)c1ccccc1	i	81.2	i	59.4	i	i
CCOC(=O)N1C2=NC(C(=O)OC)=C(C(=O)OC)[C@@H]3N(C)c4ccc(OC)cc4[C@]23C[C@H]1C(=O)OC	nt	nt	1.6	nt	nt	nt
Fc1ccccc1COc1ccc(/C=N/n2cnnc2)cc1	i	97	i	95	i	i
COc1cc(C)c(Br)cc1S(=O)(=O)N1CCCC1	i	96	i	i	2.8	i
COc1ccc(CCNc2nc(N3CCCCC3)nc(N3CCCCC3)n2)cc1OC	i	82	i	72	i	i
CCOC(=O)c1c(C)[nH]c(C(=O)COC(=O)C(C)N2C(=O)C3CCCCC3C2=O)c1C (stereo unspecified)	nt	55.3	i	51.8	i	i
O=C(Nc1ccccc1)N(CCCN1CCOCC1)Cc1cc2cc3c(cc2[nH]c1=O)OCCO3	i	nt	i	nt	nt	nt
COC(=O)C1=C(C)OC(N)=C(C#N)C1c1ccc(OC)c(CSc2ccccn2)c1 (stereo unspecified)	nt	79	i	89	i	i
CCN(CC)CCNC(=O)C1CCC(=O)N1CCc1ccccc1 (stereo unspecified)	i	i	i	i	i	i
COc1ccc(COc2ccsc2C(=O)Nc2ccc(Cl)cc2)cc1	nt	i	i	59.4	i	i
Cc1ccc(C)c(Cn2cnc3c(cnn3C(C)(C)C)c2=O)c1	-2.6	97	i	i	i	i
Cc1ccc(-c2[nH]nc3c2C(c2cccnc2)C(C#N)=C(N)O3)cc1 (stereo unspecified)	13.6	nt	i	nt	nt	nt
O=C(CSCc1c(Cl)cccc1Cl)Nc1ccc2c(c1)OCO2	nt	i	i	75	i	i
O=C(Nc1nncs1)c1ccc(S(=O)(=O)c2ccccc2)cc1	i	i	-8.7	60	i	i
O=c1c(C(c2ccccc2)c2c(O)sc3ccccc3c2=O)c(O)sc2ccccc12	nt	i	nt	95	i	i
Cc1ccc(C(=O)/C=C/Nc2ccc([N+](=O)[O-])cc2Br)cc1	nt	i	i	i	i	i
Cn1c(-c2ccc3c(c2)OCO3)cnc1NCc1ccccc1	i	i	i	i	i	i
Cc1cc2c(s1)c1cnn(Cc3ccccc3F)c(=O)c1n2C	nt	51	i	i	i	i
CCc1ccc(NC(=O)CN(c2ccc3c(c2)OCO3)S(=O)(=O)c2c(C)noc2C)cc1	i	i	i	i	i	i
COc1ccccc1C(=O)NCCn1cc(SCC(=O)Nc2nnc(C)s2)c2ccccc21	i	i	i	76	i	i
Cc1csc(NC(=O)CCn2c(=O)sc3ccccc32)n1	nt	79.2	i	i	3.6	i
SMILES	D1 allo mod	CYP2C19 inhib	hDAT+cocaine	CYP2C9 inh	CYP2C9 activ	CYP2C19 act
O=C(O)CCC(=O)NCc1ccc(F)cc1	nt	i	i	i	i	i
CSc1nc(-c2ccco2)nn1C(=O)c1ccc(Cl)cc1	nt	i	nt	i	i	i
CCOc1ccc(-c2cc(CCCC(=O)NCc3cccnc3)no2)cc1	i	i	i	i	i	i
CCn1c(SCC(=O)N2CCCc3ccccc32)nc2cccnc21	i	i	i	i	i	i
Cc1ccc(C(=O)/C=C/c2ccc(-c3ccccc3[N+](=O)[O-])o2)cc1	nt	i	i	57.6	i	i
Cc1ccc(N(C(=O)CNC(=O)c2ccco2)C(C(=O)NCC2CCCO2)c2ccccc2)cc1 (stereo unspecified)	i	85	i	i	i	i
Cc1ccc(Nc2nc3ccccc3[nH]2)nc1	nt	nt	i	nt	nt	nt
COc1ccc(OC)c(Nc2ncnc3ccccc23)c1	nt	i	i	i	i	i
CN(C)c1ccc(NC(=O)COC(=O)CCC(=O)c2ccc(F)cc2)cc1	nt	90	i	81	i	i
CC(C)Sc1nc2ccccc2n1CC(=O)NCc1ccc2c(c1)OCO2	nt	i	i	i	i	i
O=C(CCN1CCc2ccccc2C1)Nc1ccc(F)cc1	i	61	i	i	i	i
O=C(CSc1ccc2nnc(-c3ccncc3)n2n1)Nc1ccc2c(c1)OCO2	i	i	i	57.5	i	i
CCN1CC=C2C(C#N)=C(N)C(C#N)(C#N)[C@H](c3cccc(OC)c3OC)[C@H]2C1	i	i	i	i	i	i
COCCNC(=O)C(=O)N/N=C/c1ccccc1C(F)(F)F	nt	nt	i	nt	nt	nt
CC(C)c1ccc(NC2(C#N)C(=O)Nc3ccccc32)cc1 (stereo unspecified)	nt	i	nt	i	i	i
CC(C)CCn1c(N2CCN(Cc3ccccc3)CC2)nc2c1c(=O)[nH]c(=O)n2C	i	77	nt	76	i	i
O=C(Nc1ccc(F)cc1)c1sccc1SCc1cccc(C(F)(F)F)c1	nt	i	i	64.7	i	i
Cc1cc(N2CCCCC2)nc2ccc(NC(=O)c3ccc(Br)o3)cc12	nt	94	i	81	i	i
CC1(OC(=O)CCc2ccccc2)C(=O)C=C2C=C(C3CC3)OC=C2C1=O (stereo unspecified)	nt	nt	i	nt	nt	nt
COc1cc(OC)c(C2C(C#N)=C(N)OC3=C2C(=O)CC(C)(C)C3)cc1OC (stereo unspecified)	i	i	i	i	i	i
Cc1ccc(NC(=O)c2cnc3scc(C)n3c2=O)c(C)c1	i	nt	nt	nt	nt	nt
O=[N+]([O-])c1ccc(NCCNS(=O)(=O)c2ccccc2)c(C(F)(F)F)c1	nt	87.8	i	74.8	i	i
CCOC(=O)C1=C(C)NC(=S)N(C(C)=O)C1c1ccccc1 (stereo unspecified)	nt	nt	i	nt	nt	nt
O=C(Nc1nc2ccccc2n1CCN1CCCCC1)c1ccco1	i	i	0.97	i	i	i
CC(OC(=O)c1cc2sccc2n1C)C(=O)NCC1CCCO1 (stereo unspecified)	i	i	i	i	i	i
SMILES	D1 allo mod	CYP2C19 inhib	hDAT+cocaine	CYP2C9 inh	CYP2C9 activ	CYP2C19 act
O=C(CSc1nccc(=O)[nH]1)Nc1ccc(S(=O)(=O)N2CCOCC2)cc1	nt	nt	i	nt	nt	nt
COc1ccc(C2CC(=O)C(C=NCCO)=C(O)C2)cc1OC (stereo unspecified)	i	i	i	i	i	i
COc1ccc(NC(=O)c2ccccn2)cc1	nt	i	i	i	i	i
CCOc1ccc(NC(C)c2cc(Cl)ccc2O)cc1 (stereo unspecified)	i	62.3	i	79.1	i	i
CCCCS/C(N)=N/N=C/c1ccccc1O	nt	88	i	82	i	i
O=C(Nc1ccc(Nc2ccccc2)cc1)c1ccco1	nt	67	i	82	i	i
CCc1ccc(Nc2ncc3c(n2)CC(c2ccc(OC)cc2)CC3=O)cc1 (stereo unspecified)	nt	i	i	79	i	i
Cn1c(=O)oc2cc(S(=O)(=O)NC3CCN(Cc4ccccc4)CC3)ccc21	i	nt	i	nt	nt	nt
COc1ccc(CCNC(=O)C(C)OC(=O)c2ccco2)cc1OC (stereo unspecified)	i	i	i	i	i	i
COC(=O)C1N[C@@H]([C@@H](NC(=O)COc2ccccc2)C(=O)NC2CC2)SC1(C)C (stereo partly specified)	nt	nt	i	nt	nt	nt
CCCCOC(=O)C1=C(C)Nc2ncnn2C1c1cc(OC)c(OC)cc1OC (stereo unspecified)	i	i	i	i	i	i

Source: PubChem
